Article PMC4336329 (PLoS ONE, 2015)
Among all 310,000 compounds or so, about 14,000 (4.5%) showed an effect of 50% or more. Effects have a minus sign here. The entries come from a sample that favours strong results as a whole.

Each molecule was assayed against human ether-à-go-go-related gene (hERG) potassium channel (human, UniProt Q12809) (assay: primary screen, population patch clamp on CHO cells stably expressing hERG; higher = less effect of the substance).
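Note: peak tail current of the secondary pulse compared with the same well before compound.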

human ether-à-go-go-related gene (hERG) potassium channel, sequence (Q12809 whole entry, looked up): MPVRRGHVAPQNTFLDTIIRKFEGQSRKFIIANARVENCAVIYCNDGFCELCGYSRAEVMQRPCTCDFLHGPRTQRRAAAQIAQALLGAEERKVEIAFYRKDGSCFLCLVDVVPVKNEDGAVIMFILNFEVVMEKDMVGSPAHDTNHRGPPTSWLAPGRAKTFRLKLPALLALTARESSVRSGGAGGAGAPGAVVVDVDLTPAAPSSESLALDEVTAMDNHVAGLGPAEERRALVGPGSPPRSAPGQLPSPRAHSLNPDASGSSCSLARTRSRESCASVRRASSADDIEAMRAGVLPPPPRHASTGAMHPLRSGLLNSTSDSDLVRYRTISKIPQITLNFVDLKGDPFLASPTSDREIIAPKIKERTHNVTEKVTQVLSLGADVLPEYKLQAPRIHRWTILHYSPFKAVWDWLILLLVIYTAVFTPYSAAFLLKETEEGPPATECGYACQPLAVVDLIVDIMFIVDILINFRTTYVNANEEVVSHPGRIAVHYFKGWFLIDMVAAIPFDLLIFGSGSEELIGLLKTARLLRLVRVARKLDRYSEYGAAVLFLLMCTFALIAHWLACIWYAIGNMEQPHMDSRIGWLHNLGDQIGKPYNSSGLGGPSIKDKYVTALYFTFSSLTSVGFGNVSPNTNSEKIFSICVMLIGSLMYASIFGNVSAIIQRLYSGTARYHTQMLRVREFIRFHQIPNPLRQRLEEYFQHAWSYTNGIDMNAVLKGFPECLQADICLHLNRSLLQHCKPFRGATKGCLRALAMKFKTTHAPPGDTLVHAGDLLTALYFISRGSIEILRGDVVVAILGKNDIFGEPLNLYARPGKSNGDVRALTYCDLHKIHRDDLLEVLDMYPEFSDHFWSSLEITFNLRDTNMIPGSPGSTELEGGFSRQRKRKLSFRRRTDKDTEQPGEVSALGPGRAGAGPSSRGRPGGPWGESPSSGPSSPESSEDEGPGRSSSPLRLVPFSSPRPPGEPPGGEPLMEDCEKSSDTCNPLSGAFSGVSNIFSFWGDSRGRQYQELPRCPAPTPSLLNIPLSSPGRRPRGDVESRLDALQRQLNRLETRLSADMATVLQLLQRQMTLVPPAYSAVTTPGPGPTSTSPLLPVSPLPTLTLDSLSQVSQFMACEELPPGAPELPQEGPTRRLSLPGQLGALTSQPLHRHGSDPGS

Compound | hERG current change (%, negative = inhibition) at 10uM
COc1ccc(CNCCc2ccccc2)cc1OCC(N)=O | -12%
COc1ccc(-n2c(-c3ccc(Cl)cc3)c[n+]3c2CCc2ccccc2-3)cc1.[Br-] | -78.4%
COc1cc(C(=O)Nc2nccs2)cc(OC)c1OC | 3.55%
Nc1ccccc1C(=O)NC1CCCCNC1=O (stereo not shown) | 26.2%
N#Cc1cc[n+](CC(=O)c2ccc(NC(=O)c3ccccc3)cc2)cc1.[Br-] | -14.6%
COc1ccc(-n2nc(C(=O)NCC(=O)NCc3ccccc3OC)c3ccccc3c2=O)cc1 | -69.5%
O=C(CCl)NN=C(c1ccccc1)c1ccccc1 | 0.333%
CC(C)c1cccc(C(C)C)c1NC(=S)Nc1cccc(Cl)c1 | 5.01%
N#Cc1ccccc1Sc1ccccc1C(=O)Nc1ccc2ccccc2c1 | 15.8%
Cn1c(SCC(=O)O)nnc1-c1ccc(NC(=O)c2ccc(Cl)c(Cl)c2)cc1 | 7%
Cc1cc(N/N=C\c2ccccc2)nc(-c2ccccc2O)n1 | 4.95%
O=C(CNC(=O)c1ccco1)Nc1ccc(OC(F)F)cc1 | 19.6%
CCN1CCN(C(=O)N2CCOCC2)CC1 | 15.5%
O=C(COC(=O)c1ccccc1C(=O)c1ccccc1)NCCc1ccccc1 | -64.8%
Nc1nc(CSCCO)nc(Nc2ccccc2)n1 | 9.39%
COc1ccc(-c2noc(CCC(=O)NCCc3ccccc3)n2)cc1 | 20.9%
C[C@H](NC(=O)c1nc[nH]c1C(=O)N1CCN(C(=O)OC(C)(C)C)CC1)c1ccccc1 | 12.4%
CCC1CCCCN1CCCNC(=O)CNC(=O)c1nn(-c2ccc(OC)c(Cl)c2)c(=O)c2ccccc12 (stereo not shown) | -39.4%
Cc1cccc(OCC(O)Cn2c(N3CCCCC3)nc3c2c(=O)n(C)c(=O)n3C)c1 (stereo not shown) | -13.7%
CN(C)S(=O)(=O)N1CCN(C(=O)c2ccccc2)CC1 | 8.25%

Compound | hERG current change (%, negative = inhibition) at 10uM
CCC(=O)c1cn(Cc2ccc(C#N)cc2)c2ccccc12 | -71.8%
CC(=O)N/C(=C/c1ccc(Cl)cc1)C(=O)NCCc1c[nH]c2ccccc12 | -20.8%
COc1ccc(C(=O)Nc2ccc(NC(=O)c3cccs3)cc2)cc1[N+](=O)[O-] | 5.49%
O=C(c1cc(COc2cccc(C(F)(F)F)c2)on1)N1CCC(Oc2cccnc2)CC1 | -64.1%
Cc1cc(C(=O)NC2CC(C)(C)Cc3c2cnn3-c2cccc(F)c2)n(C)n1 (stereo not shown) | -32.6%
COc1ccc(S(=O)(=O)N2c3ccccc3NC(=O)CC2C)cc1 (stereo not shown) | 9.7%
O=S(=O)(Nc1cccc(-c2cn3cccnc3n2)c1)c1ccc(Cl)cc1 | 16.4%
Cc1ccc(C(=O)N(C)c2ccc(OCC(=O)N3c4ccc(C)cc4C4CN(C)CCC43)cc2)cc1.Cl (stereo not shown) | -25.5%
O=C(N/N=C/c1cccnc1)c1cc(-c2cccs2)nc2ccccc12 | -20%
CCOC(=O)C1CCCN(Cc2cc(OC)c(O)c(OC)c2)C1 (stereo not shown) | -2.31%
COc1ccc(CCN(C)C/C=C/c2ccccc2[N+](=O)[O-])cc1OC | -70.8%
CCOC(=O)C1CCN(Cc2cn[nH]c2-c2ccc(C)cc2)CC1 | -51.8%
CCCn1c2ccc(C)cc2c2nnc(SCCN3CCOCC3)nc21 | -32.5%
CCc1c(C(=O)NCCc2cccc(C)c2)[nH]c(C)c1C(C)=O | 12.2%
N#Cc1ccc(OCCN2C(=O)NC3(CCSC3)C2=O)cc1 (stereo not shown) | -57.2%
Cc1ccc(S(=O)(=O)NCCSc2nnnn2C)cc1 | -2.53%
Cc1ccc(C(=S)N2CCN(Cc3ccccc3)CC2)cc1 | -42.9%
COc1ccc(-c2noc(COc3ccc(Cl)c(C)c3)n2)cc1 | 2.81%
Cl.O=C(CCS(=O)(=O)c1ccccc1)N(CCCN1CCOCC1)c1nc2ccccc2s1 | -14.1%
O=C(COc1ccccc1Cl)Nc1ccc(C(=O)c2ccc(C(=O)O)cc2)cc1 | 11.7%

Compound | hERG current change (%, negative = inhibition) at 10uM
COc1cccc(-c2nc(N3CCN(c4ccccc4)CC3)c3ccccc3n2)c1O | 0.912%
CCn1ccnc1CN(C)C(=O)C1CCC(=O)N(CCc2cccc(F)c2)C1 (stereo not shown) | -50.7%
COc1ccccc1-c1ccc(=O)n(CC(=O)NC(C)(C)C)n1 | 14%
OC(CNc1nc(-c2cccnc2)nc2ccccc12)c1ccccc1 (stereo not shown) | -36.4%
CCN1CCN(S(=O)(=O)c2ccc(F)c(C(=O)Nc3c(F)cc(F)cc3Br)c2)CC1 | -17.1%
COc1ccccc1/C=C/C(=O)NCC(=O)N1CCC(N(C)C2CCCC2)CC1 | -35%
CC(C)C1N=C2c3ccccc3N=C(SCC(=O)c3ccc(O)c(O)c3)N2C1=O (stereo not shown) | -23.1%
Cc1ccc(S(=O)(=O)N(CCCN2CCCC2=O)Cc2cc3c(C)ccc(C)c3[nH]c2=O)cc1 | -64%
O=C(CCCn1c(SCc2ccccc2F)nc2ccccc2c1=O)NCC1CCCO1 (stereo not shown) | -14%
COc1ccccc1N=Nc1c(C)noc1C | 10.6%
O=C1Nc2ccc([N+](=O)[O-])cc2OC1CCN1CCN(c2ccccc2)CC1 (stereo not shown) | -47.4%
Cc1nc(-c2cccc(NC(=O)c3cccs3)c2)cs1 | -23.3%
COC(=O)c1cc(S(=O)(=O)N2CCN(c3ccc(F)cc3)CC2)c[nH]1 | 16.9%
CCn1c2ccccc2c2cc(NC(=O)c3cccc([N+](=O)[O-])c3C)ccc21 | 7.76%
COCCN1C(=O)/C(=C/c2ccc(OCc3ccc(C(=O)O)cc3)c(OC)c2)SC1=Nc1ccccc1 | 7.58%
Cc1noc(C)c1C(=O)OC(C)C(=O)N1CCc2ccccc21 (stereo not shown) | 4.27%
COc1ccccc1C(=O)COC(=O)CCNS(=O)(=O)c1ccc(C)c(C)c1 | -21.9%
C[C@H]1CCC[C@H](O)CCCCCc2cc(O)cc(O)c2C(=O)O1 | -51%
